Laboratory results published in the supplement of paper PMC10646978.
± gives the standard deviation.

How the values were obtained:
Settings in all cases: modulator concentration 10 µM
[1] = test system: RAW-Dual (murine macrophage reporter line); assay: NF-kB reporter (SEAP) activity fold change vs agonist alone; higher = enhanced NF-kB activity
Summary of the method: (§1)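 RAW-Dual murine macrophage reporter cells were plated at 50 000 per well in 384-well plates, pin-transferred compound to 10 μM final, and pre-incubated for 1 hour at 37 °C before a PRR agonist was added and the cells incubated overnight. NF-κB activity was read from supernatant SEAP with QUANTI-Blue at 620 nm absorbance, and IRF activity from Lucia luciferase with QUANTI-Luc by luminescence. Each signal was expressed as fold change by dividing by the mean agonist-only control on the same plate. Two replicate plates were averaged, with errors obtained by propagation.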

[2] = test system: RAW-Dual (murine macrophage reporter line); assay: IRF reporter (Lucia luciferase) activity fold change vs agonist alone; higher = enhanced IRF activity
Summary of the method: as §1

[3] = test system: RAW-Dual (murine macrophage reporter line); assay: viability score (confluency relative to resting cells, overnight) (fraction); higher = more viable, active = viable (0.7 or more)
Summary of the method: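 Two confluency masks, generated with IncuCyte software over all imaged wells, were applied to IncuCyte images of RAW-Dual macrophages. The cells, in 384-well plates, had been exposed overnight to 10 μM final compound. The viability score is confluency as a fraction of resting cells, and a compound met the cutoff only with both masks above 70% of resting cells.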

[4] = agonist: CpG ODN 1826 0.5 ug/mL

| Structure (SMILES) | NF-kB reporter [1, 4] | NF-kB reporter ([1]; agonist: LPS 0.1 ug/mL) | NF-kB reporter ([1]; agonist: MPLA […]) | IRF reporter ([2]; agonist: 3'3'-cGAMP 10 ug/mL) | IRF reporter ([2]; agonist: LPS 0.1 ug/mL) | IRF reporter ([2]; agonist: MPLA […]) | viability score [3] |
| --- | --- | --- | --- | --- | --- | --- | --- |
| CCOC(=O)N[C@@H]1CC[C@@H]2[C@@H](C1)C[C@H]1C(=O)O[C@H](C)[C@H]1[C@H]2/C=C/c1ccc(-c2cccc(F)c2)cn1 | 0.376 ± 0.022 | 0.451 ± 0.1 | 0.323 ± 0.019 | 0.653 ± 0.082 | 0.783 ± 0.15 | 0.737 ± 0.16 | 0.299 (inactive) |
| CC(=O)Oc1ccccc1C(=O)O | 1.01 ± 0.085 | 1.05 ± 0.079 | 0.959 ± 0.048 | 1.02 ± 0.068 | 0.964 ± 0.044 | 0.884 ± 0.11 | 0.998 (active) |
| CC1(C)COC(=O)C1=NNc1ccc([N+](=O)[O-])cc1 | 1.02 ± 0.1 | 1.09 ± 0.073 | 1.03 ± 0.039 | 1.03 ± 0.21 | 1.05 ± 0.13 | 1.18 ± 0.1 | 0.998 (active) |
| O=C1CCC(=O)N1C1CC2CCC(C1)N2C(=O)c1cnccn1 (stereo not drawn) | 0.892 ± 0.056 | 0.903 ± 0.081 | 1.06 ± 0.057 | 1.03 ± 0.053 | 1.22 ± 0.19 | 1.31 ± 0.41 | 0.954 (active) |
| CC1(C)CC(=O)C=C(Nc2ccc(Br)c(Cl)c2)C1 | 0.734 ± 0.066 | 0.962 ± 0.067 | 0.839 ± 0.083 | 1.14 ± 0.06 | 1.08 ± 0.066 | 1.08 ± 0.12 | 1.02 (active) |
| COc1ccc2ccccc2c1C=C1SC(=S)N(CC(=O)O)C1=O | 1.05 ± 0.081 | 1 ± 0.12 | 1 ± 0.099 | 0.988 ± 0.053 | 1.34 ± 0.27 | 1.52 ± 0.4 | 1.04 (active) |
| COc1ccc(CN2CCN(c3cc(C)nc4c5c(C)cc(C)nc5nn34)CC2)cc1F | 1.02 ± 0.08 | 0.961 ± 0.071 | 1.06 ± 0.13 | 1.17 ± 0.037 | 1.34 ± 0.18 | 1.42 ± 0.2 | 0.995 (active) |
| Cc1ccc(C2(c3ccc(C)cc3)CC2C(=O)Nc2cccnc2)cc1 (stereo not drawn) | 0.883 ± 0.061 | 0.985 ± 0.076 | 0.82 ± 0.023 | 1.02 ± 0.036 | 1.01 ± 0.062 | 0.91 ± 0.14 | 0.998 (active) |
| Nc1nc2ccc(OC(F)(F)F)cc2s1 | 0.955 ± 0.13 | 1.09 ± 0.3 | 1.02 ± 0.059 | 1.07 ± 0.044 | 1.15 ± 0.24 | 0.928 ± 0.14 | 0.965 (active) |
| CN1CCOC(c2ccccc2)c2ccccc2C1.Cl (stereo not drawn) | 1.11 ± 0.27 | 1.04 ± 0.052 | 1.05 ± 0.078 | 0.84 ± 0.031 | 1.36 ± 0.16 | 0.95 ± 0.23 | 1.01 (active) |
| Cn1nccc1-c1ccc(CNC(=O)c2cc(Br)cs2)cn1 | 1.02 ± 0.082 | 0.974 ± 0.078 | 1.16 ± 0.12 | 1.03 ± 0.032 | 1.35 ± 0.17 | 1.53 ± 0.23 | 1 (active) |
| O=C(NC1CCN(c2ncnc3c2CCCC3)CC1)c1ccc(=O)[nH]c1 | 1.09 ± 0.13 | 1.09 ± 0.11 | 0.949 ± 0.057 | 0.957 ± 0.096 | 1.24 ± 0.11 | 1.07 ± 0.1 | 1.02 (active) |
| Cc1cc(=O)n2c(-c3cccc(NC(=O)C4CCCO4)c3)csc2n1 (stereo not drawn) | 1.25 ± 0.072 | 1.04 ± 0.089 | 1.01 ± 0.037 | 0.973 ± 0.093 | 1.04 ± 0.11 | 0.936 ± 0.18 | 0.999 (active) |
| O=C(CN(c1cc(Cl)cc(Cl)c1)S(=O)(=O)c1ccccc1)N1CCCCCC1 | 1.06 ± 0.13 | 1.13 ± 0.1 | 1.13 ± 0.068 | 0.943 ± 0.14 | 0.991 ± 0.062 | 0.875 ± 0.057 | 0.996 (active) |
